Most compounds without a hit are left out; they make up all but 1.3% or so of the library.
COUP-TFII inh – blocks human COUP-TFII nuclear receptor. 0.7% of 370,000 active. HEK293T NGFI-A luciferase reporter, luminescence. inhibition, % at 8.6 µM. P24468;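 active = inhibition above a per-plate cutoff, mean inhibition of test wells between control levels plus 3 SD, cut at about 38% in these data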;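 note: cells cotransfected with COUP-TFII expression vector driving the NGFI-A reporter; 0% = median of COUP-TF2 test wells and 100% = reporter-only cells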
NR5A2 inv ag – suppresses constitutive activity of human LRH-1; 0.13% of 360,000 active; inhibition, % at 3.6 µM; HEK293T StAR-luciferase reporter, LRH-1 transfected, 24 h; O00482; AID 602396;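 active = inhibition above the mean inhibition of all tested compounds plus 3 SD, cut at about 73% in these data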;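 note: 0% = DMSO wells and 100% = reporter-only cells lacking LRH-1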
NCOA1 inh – inhibits human SRC1 coactivator; Q15788; HEK293 GAL4-SRC1 luciferase reporter, luminescence; inhibition, % at 3.6 µM; 0.12% of 360,000 active; AID 588354;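 active = inhibition above the campaign mean plus 3 SD, with each screening campaign given its own cutoff, cut at about 60% in these data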;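 note: 0% = DMSO treated cells and 100% = gossypol at 36 µM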
Target sequence (Q15788 whole entry, looked up, the tested form may be a part): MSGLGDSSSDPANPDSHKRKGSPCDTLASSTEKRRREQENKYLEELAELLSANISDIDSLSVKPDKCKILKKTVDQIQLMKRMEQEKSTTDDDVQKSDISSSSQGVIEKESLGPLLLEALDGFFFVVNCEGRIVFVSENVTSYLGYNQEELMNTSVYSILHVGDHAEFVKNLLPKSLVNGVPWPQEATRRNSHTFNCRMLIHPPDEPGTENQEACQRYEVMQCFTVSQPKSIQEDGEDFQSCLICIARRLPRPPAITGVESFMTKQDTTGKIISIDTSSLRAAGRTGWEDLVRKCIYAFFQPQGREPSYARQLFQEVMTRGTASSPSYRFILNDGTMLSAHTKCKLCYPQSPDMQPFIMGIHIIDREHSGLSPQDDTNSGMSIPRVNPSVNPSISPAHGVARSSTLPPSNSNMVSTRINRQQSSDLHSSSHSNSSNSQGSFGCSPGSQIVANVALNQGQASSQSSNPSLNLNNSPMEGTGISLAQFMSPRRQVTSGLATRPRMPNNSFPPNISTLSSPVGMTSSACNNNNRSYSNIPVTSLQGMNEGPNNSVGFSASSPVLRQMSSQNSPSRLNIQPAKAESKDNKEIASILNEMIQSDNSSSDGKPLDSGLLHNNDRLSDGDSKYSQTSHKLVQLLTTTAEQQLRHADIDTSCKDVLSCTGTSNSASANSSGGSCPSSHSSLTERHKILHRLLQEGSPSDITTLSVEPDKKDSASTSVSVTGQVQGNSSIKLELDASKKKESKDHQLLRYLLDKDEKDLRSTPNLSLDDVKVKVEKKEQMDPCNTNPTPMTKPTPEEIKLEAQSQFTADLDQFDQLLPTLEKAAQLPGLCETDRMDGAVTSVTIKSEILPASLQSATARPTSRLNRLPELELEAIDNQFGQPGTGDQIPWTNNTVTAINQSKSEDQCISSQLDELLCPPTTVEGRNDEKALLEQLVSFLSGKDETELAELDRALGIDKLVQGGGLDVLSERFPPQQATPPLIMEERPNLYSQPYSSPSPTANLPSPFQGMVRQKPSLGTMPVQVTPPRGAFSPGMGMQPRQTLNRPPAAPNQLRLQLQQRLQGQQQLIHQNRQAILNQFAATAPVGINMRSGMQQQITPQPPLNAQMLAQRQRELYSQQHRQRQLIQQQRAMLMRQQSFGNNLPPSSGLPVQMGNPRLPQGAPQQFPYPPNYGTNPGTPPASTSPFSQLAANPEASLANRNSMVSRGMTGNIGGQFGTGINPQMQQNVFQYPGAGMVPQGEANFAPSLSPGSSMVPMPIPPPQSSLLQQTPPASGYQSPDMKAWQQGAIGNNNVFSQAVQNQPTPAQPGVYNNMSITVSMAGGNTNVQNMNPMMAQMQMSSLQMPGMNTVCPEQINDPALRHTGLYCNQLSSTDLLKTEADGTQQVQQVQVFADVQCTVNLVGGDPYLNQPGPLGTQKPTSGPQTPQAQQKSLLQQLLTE
NCOA2 inhibitor – inhibits human steroid receptor coactivator 2 | Q15596 | HEK293 GAL4-SRC2 luciferase reporter, luminescence | inhibition, % at 9 µM | 0.17% of 370,000 active;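 active = inhibition above the mean inhibition of all tested compounds plus 3 SD, set per campaign, cut at about 52% in these data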;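 note: 0% = DMSO treated cells and 100% = cells given Gossypol at 36 µM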
Gli-Sufu block – Gli-Sufu pathway antagonism | Sufu-KO-LIGHT fibroblasts, Gli luciferase reporter luminescence | AID 588413 | inhibition, % at 5 µM | 0.74% of 340,000 active;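 active = inhibition above about 55%, limit read from the data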;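 note: 0% = DMSO-treated cells and 100% = wells with medium but no cells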
SRC3 inh – inhibitors of human steroid receptor coactivator 3 (SRC3) | HEK293 GAL4-SRC3 luciferase reporter, luminescence | inhibition, % at 3.6 µM | Q9Y6Q9 | 0.17% of 360,000 active;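 active = inhibition above a per-campaign cutoff, the mean of all compounds plus 3 SD, cut at about 60% in these data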;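 note: 0% = DMSO-treated cells and 100% = gossypol-treated cells at 36 µM; higher means less SRC3-driven luciferase light from the GAL4 reporter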
Gli antag conf – confirmation of Gli-SUFU pathway antagonists; shares compounds with Gli-Sufu block; Sufu-KO-LIGHT cells, Gli luciferase reporter, luminescence; inhibition, % at 5 µM; 40% of 2,500 active;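 active = mean inhibition at 5 µM reaching about 45%, limit read from the data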;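 note: plate controls were DMSO-treated cells for no effect and wells lacking cells for full effect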
Gli cytotox – counter-screen for Gli-SUFU antagonists: cytotoxicity | cytotoxicity, % at 5 µM | shares compounds with Gli-Sufu block | 32% of 2,500 active | Sufu-KO-LIGHT cells cytotoxicity, ATP luminescence;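 active = mean cytotoxicity at 5 µM above about 25%, limit read from the data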;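 note: cells exposed to compound overnight for roughly 16 to 18 hours; plate controls were DMSO wells with cells for no effect and medium without cells for full effect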
Wnt3a counter – counter-screen for Gli-SUFU antagonists: Wnt3a reporter inhibition | AID 651995 | Wnt-LIGHT cells, Wnt3a-driven luciferase reporter, luminescence | shares compounds with Gli-Sufu block | inhibition, % at 6.25 µM | 20% of 2,500 active;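 active = mean inhibition above about 25%, limit read from the data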
* = called active by the depositor; · = no result shown.

SMILES | COUP-TFII inh | NR5A2 inv ag | NCOA1 inh | NCOA2 inhibitor | Gli-Sufu block | SRC3 inh | Gli antag conf | Gli cytotox | Wnt3a counter
COc1ccc(C2CC(C(F)(F)F)n3nc(C(=O)N(C)Cc4cn(C)nc4C)c(Cl)c3N2)cc1 (stereo not drawn) | 10.4 | 2.0 | -16.6 | 4.8 | -0.1 | 22.3 | · | · | ·
Cc1nc2ccccc2c2oc(C(=O)NCC3COc4ccccc4O3)cc12 (stereo not drawn) | 30.8 | 32.7 | -5.5 | 30.9 | 20.0 | 15.2 | · | · | ·
COc1ccc(N/C=C(\C#N)S(=O)(=O)c2ccc(Cl)cc2)c(OC)c1 | 8.8 | -10.4 | 16.1 | 4.0 | 65.0* | -15.7 | 14.4 | -8.5 | 0.1
CC(NCc1ccc(OCC(N)=O)cc1)C12CC3CC(CC(C3)C1)C2 (stereo not drawn) | -8.3 | 12.7 | -3.9 | 2.1 | 51.1 | -2.8 | 34.5 | 12.4 | -19.8
Clc1cccc(CN2C3=NCCCN3c3ccccc32)c1 | 16.7 | 7.7 | 14.3 | -4.4 | 56.1* | 8.7 | 18.6 | 24.2 | -38.3
CCOC(=O)CNC1CC(=O)N(c2ccc(Br)cc2)C1=O (stereo not drawn) | -16.9 | 6.3 | -8.6 | 7.6 | 77.0* | -16.4 | 15.0 | 14.0 | -9.0
Cc1ccc(OCc2cc(C(=O)NC3CCCCC3)no2)cn1 | 31.0 | 25.8 | 1.0 | 30.6 | 56.8* | 12.4 | 27.0 | 17.5 | -12.9
COc1ccc(N2CCN(C(=O)COC(=O)c3c(-c4ccccc4)noc3C)CC2)cc1 | -1.4 | -5.3 | 2.5 | -10.0 | 65.1* | -11.1 | 15.7 | -0.9 | 7.3
Cc1sc2ncnc(NCc3cccs3)c2c1C | 34.5 | 30.2 | -10.6 | -30.0 | 57.5* | -42.6 | 50.2* | 25.6* | 6.2
CCOC(=O)C1CCN(CC(=O)Nc2c(C(=O)OC)[nH]c3ccccc23)CC1 | 27.4 | · | · | -13.0 | · | · | · | · | ·
CC(=O)C(C)n1c(CN(C)Cc2ccccc2)nc2c1c(=O)n(C)c(=O)n2C (stereo not drawn) | 23.0 | 7.1 | -2.1 | -2.5 | 4.6 | 5.5 | · | · | ·
CC(C)(C)c1ccc(-n2ncc3c2CCCC3NC(=O)c2ccncc2)cc1 (stereo not drawn) | 7.9 | 18.9 | -26.5 | -0.8 | 50.6 | 19.7 | 28.1 | 19.5 | -68.1
Cc1cc(C)c(OCC(=O)Nc2ccc(S(=O)(=O)N3CCCC3)cc2)c(C)c1 | 23.3 | -5.7 | -2.5 | -9.6 | 97.7* | -20.5 | 20.4 | 25.5* | -23.5
COc1ccc(-n2ncc3c(N4CCC(C)CC4)ncnc32)cc1 | -16.3 | -64.3 | -71.4 | -27.2 | -46.9 | -86.1 | · | · | ·
COc1ccc(C(CNC(=O)c2ccc(Cl)c(S(=O)(=O)N3CCCC3)c2)N2CCCC2)cc1 (stereo not drawn) | -10.6 | 8.1 | 2.1 | -7.6 | 17.5 | 3.4 | · | · | ·
CCCCCCc1cc2cc(C(=O)Nc3ccccc3)c(=O)oc2cc1O | -14.1 | 11.2 | 4.3 | -17.8 | 73.5* | 11.0 | 64.2* | 30.3* | 79.5*
Nc1nc2ccccc2n1/N=C/c1ccc([N+](=O)[O-])s1 | 9.7 | 53.7 | -0.6 | -2.3 | 54.3 | 12.4 | 52.6* | 19.0 | -117.8
COc1ccc(C2=[N+](C)CCn3cccc32)c(OC)c1 | 12.0 | 0.1 | 11.1 | 4.5 | 70.5* | 13.1 | 47.4* | 21.2 | 13.0
Cc1ccccc1NC(=O)NCCCCc1ccccc1 | -14.1 | -6.2 | -17.9 | -7.3 | 96.0* | -20.0 | 6.1 | 22.9 | -74.3
COc1cccc(-c2nc(NCCN3CCOCC3)c3ccccc3n2)c1O | 2.3 | 28.6 | 1.3 | -62.5 | 98.4* | 13.3 | 31.4 | 20.5 | -70.1
Cc1ccc(N2C(=O)CC(N3CCN(C4CCc5ccccc5C4)CC3)C2=O)cc1 (stereo not drawn) | 2.9 | 6.8 | -6.3 | -8.8 | 72.2* | 7.7 | 24.2 | 7.9 | -20.5
COC(=O)c1ccc(Oc2nc(C)cc(Oc3ccccc3)n2)cc1 | -13.8 | -11.0 | 4.5 | 2.6 | -0.5 | 4.2 | · | · | ·
CC(=O)NS(=O)(=O)c1ccc(NC(=S)NC(=O)C(C)C)cc1 | -1.6 | 16.1 | -4.4 | -23.6 | 92.8* | 12.3 | 31.0 | 5.4 | -14.1
CN1/C(=C\C(=O)COC(=O)c2ccco2)C(C)(C)c2ccccc21 | 3.8 | 15.7 | 3.7 | 1.9 | 11.8 | 6.3 | · | · | ·
O=S1(=O)c2ccc(Br)cc2OC[C@@H](Cc2ccccc2)N1Cc1cn(Cc2ccc(F)cc2)nn1 | 1.7 | · | · | 10.6 | · | · | · | · | ·
SMILES | COUP-TFII inh | NR5A2 inv ag | NCOA1 inh | NCOA2 inhibitor | Gli-Sufu block | SRC3 inh | Gli antag conf | Gli cytotox | Wnt3a counter
O=C(NN=C1CCCCCC1)c1ccncc1 | 4.5 | 6.0 | -5.0 | -2.2 | -0.1 | 1.5 | · | · | ·
O=C(CSc1nnc(-c2ccccn2)n1-c1ccccc1)c1ccc(Cl)c(Cl)c1 | -10.3 | · | · | 13.5 | · | · | · | · | ·
O=C(CN1CCC(NC(=O)Nc2ccc(Cl)cc2)CC1)Nc1ccc2c(c1)OCCO2 | -31.9 | · | · | -15.2 | · | · | · | · | ·
O=C(NN=C1CCCC1)c1ccc(O)cc1 | -22.4 | -54.5 | -48.2 | -49.7 | 50.6 | -26.0 | 20.9 | 16.4 | 8.5
Cc1ccccc1C(=O)NC1CCCCN(C(C)C)C1=O (stereo not drawn) | -21.5 | · | · | -15.3 | · | · | · | · | ·
FC(F)Oc1ccc(-c2c[n+]3c(n2-c2ccccc2)CCCCC3)cc1 | -21.3 | -2.1 | 5.3 | 11.2 | 59.9* | 13.4 | 69.5* | 20.7 | -6.7
Cc1ccc([N+](=O)[O-])cc1N=Nc1c(-c2ccc([N+](=O)[O-])cc2)[nH]n(C(N)=S)c1=O | · | 17.2 | -8.9 | · | 58.3* | -2.1 | 60.2* | 3.1 | 47.4*
COc1ccc2nc3ccccc3nc2c1NC(=O)c1ccc(Cl)cc1Cl | 1.6 | 21.7 | -26.9 | 4.0 | 71.4* | 29.2 | 30.6 | 19.6 | -26.3
CN(C)CCNC(=O)Cc1ncc(C(F)(F)F)cc1Cl | 12.6 | 1.5 | -8.1 | -13.6 | 4.4 | 10.5 | · | · | ·
N#Cc1ccc(NC(=O)OC2CC3CC2[C@H]2CCCCN2[C@H]3Cc2ccccc2)cc1 (stereo partly drawn) | -6.4 | · | · | 9.9 | · | · | · | · | ·
Cc1cc(C(=O)O[C@H]2CCC[C@@]3(C(=O)N(Cc4ccccc4)c4ccccc43)[C@H]2NC(=O)CCc2ccccc2)no1 | 15.3 | · | · | 2.1 | · | · | · | · | ·
Cc1c(C(=O)N(Cc2ccccc2)C2CCS(=O)(=O)C2)oc2ccccc12 (stereo not drawn) | -8.3 | 0.6 | -1.6 | 0.3 | 11.2 | -2.1 | · | · | ·
O=C(c1ccc(OC2CCN(Cc3ccc(F)cc3)CC2)cc1)N1CCCC1 | -7.9 | 14.5 | 2.2 | 11.2 | 55.4* | 1.6 | 16.1 | 7.5 | 10.9
S=C1NC[C@H](CC2CCCCC2)N1CC1CCCCC1 | 3.0 | 0.1 | 3.0 | 13.9 | 65.1* | -1.5 | 8.8 | 18.6 | -2.0
COc1cc(NC(=O)C2CCCN(S(=O)(=O)c3cccc4cccnc34)C2)cc(OC)c1 (stereo not drawn) | -3.9 | · | · | 1.4 | · | · | · | · | ·
COc1ccc(Cn2ccc3ccc(-c4ccc5ccn(Cc6ccccc6)c5c4)cc32)cc1 | 2.2 | · | · | -14.9 | · | · | · | · | ·
COc1ccc(C(C)=O)cc1CSc1nnc(C)s1 | -9.1 | 13.4 | -11.6 | -21.0 | 1.9 | -0.7 | · | · | ·
